Measured values taken from PubChem BioAssay (NCATS).
Inconclusive results are not listed. Entries that show only a call come without a potency. Values without a mark were called inactive. Activity calls are given as the source filed them. The call rests on the fitted dose curve; in most records, active means well fitted cell-killing curve with a large enough effect; inconclusive means small, poorly fitted or top-dose-only effect, or effect the other way; inactive means flat fitted curve, though single readings scatter.

These compounds were tested on Tov-21-G (assay: Primary qHTS to identify gynecologic anti-cancer compounds using libraries of approved drugs and bioactive compounds (AID 1345084; further: nearly all actives have a fitted effect of over 55% in size)). Settings: Gynecologic cancer cell panel viability, ATPlite luminescence, 48 h; series mostly up to 57.5 µM.
In short: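 Cells, 1,000 per well, were allowed to settle for 16 h at 37 C before compound addition. Five concentrations were tested for 48 h, and viability was read by ATPlite luminescence after 15 min at room temperature.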

Compound | Potency | activity change, negative = cytotoxicity
Cc1cn2cc(CC(=O)N3CCC4(CC3)CN(Cc3ccc(-n5nccn5)cc3Cl)C4)nc2s1 | inactive | 
O=C(OCC1=CC(Cl)C(O)C(OC(=O)c2ccccc2)C1O)c1ccccc1 (stereo not drawn) | inactive | 
C=C1C(OC(C)=O)CCC2(C)CC3(O)OC(=O)C(C)=C3CC12 (stereo not drawn) | inactive | 
C=C1CC[C@@]2(OC1)O[C@H]1CC3C4CC=C5C[C@@H](O[C@@H]6O[C@@H](C)[C@H](O)[C@@H](O)[C@H]6O)C[C@@H](O[C@@H]6O[C@H](C)[C@H](O)[C@H](O)[C@H]6O[C@@H]6O[C@@H](C)[C@H](O)[C@@H](O)[C@H]6O)[C@]5(C)C4CC[C@]3(C)[C@H]1[C@@H]2C (stereo partly drawn) |  | -15.7% [at 11.6 µM]
Cc1c(O)cc2c(c1O)COC1(O)CCCOC21 (stereo not drawn) | inactive | 
COc1cc(Nc2nc3c(s2)CCCC3c2ccccc2)ccc1-n1cnc(C)c1 (stereo not drawn) |  | 9.24% [at 11.6 µM]
C/C=C1/[C@H](O[C@@H]2O[C@H](CO)[C@@H](O)[C@H](O)[C@H]2O)OC=C(C(=O)OC)[C@H]1CC(=O)OCCc1ccc(O)c(O)c1 | inactive | 
CC(=O)C1CCC(=O)N1Cc1ccccc1 (stereo not drawn) | inactive | 
COc1cccc(Cn2ncc3c4sc(S(C)=O)cc4n(C)c3c2=O)c1 (stereo not drawn) | inactive | 
O=S(=O)(O)c1ccc(Nc2ncnc3c2ncn3[C@@H]2O[C@H](CO)[C@@H](O)[C@H]2O)cc1 | inactive | 
CC(C)c1ccc2c(c1)C(O)CC1C(C)(C(=O)O)CCCC21C (stereo not drawn) | inactive | 
CC1=C(C)C(=O)OC(C(C)C2C(O)CC3C4C5OC5C5(O)CC(OC6OC(CO)C(OC7OC(C)C(O)C(O)C7O)C(O)C6O)CC(O)C5(C)C4CCC32C)C1 (stereo not drawn) | inactive | 
CCc1cc(CC[C@]2(C3CCCC3)CC(O)=C(Cc3nc4nc(C)cc(C)n4n3)C(=O)O2)cc(CC)n1 | inactive | 
C[C@@]1(C(=O)O)CCC[C@@]2(C)C3=CC[C@H]4C[C@@]3(CC[C@H]12)CC4(O)CO (stereo partly drawn) | inactive | 
C=C[C@H]1[C@H](O[C@@H]2O[C@H](CO)[C@@H](O)[C@H](O)[C@H]2O)OC=C(C(=O)OC)[C@H]1CCO | inactive | 
O=C(O)C1(c2ccc(-c3ccc(Cl)c(Cl)c3)c(F)c2)CC1 | inactive | 
CC1=CCC2C(C)(C)CCCC2(C)C1CC12OC1C(O)C(CO)=CC2O (stereo not drawn) | inactive | 
C[C@]12CCC[C@](C)(C(=O)O)C1[C@@H](O)[C@@H](O)C13CC(CCC12)C(CO)(O[C@@H]1O[C@H](CO)[C@@H](O)[C@H](O)[C@H]1O)C3 (stereo partly drawn) | inactive | 
CC(=O)NC1CC(=O)C23C(=O)NC(Cc4c[nH]c5ccccc45)C2C(C)=C(C)C(O)C3/C=C/CC(C)/C=C(/C)C(O)C1O (stereo not drawn) | inactive | 

Compound | Potency | activity change, negative = cytotoxicity
C/C=C/C(=O)OC1/C=C/C(O)C(OC(C)=O)CCC(=O)OC1C (stereo not drawn) | inactive | 
C/C=C/C=C/C1=C2C(=O)C3(C)C4C(C(=O)CC(O)/C=C/C)=C(O1)C1(C)C2C2(C)OC1(O)C4(C)OC23O (stereo not drawn) | inactive | 
COC(=O)/C=C/c1ccc(O[C@@H]2O[C@H](CO)[C@@H](O)[C@H](O)[C@H]2O)cc1 | inactive | 
CC(=O)OC1CC2C(C)(C)C(=O)C=CC2(C)C2CC(=O)C3=C(CCC3C3=CC(O)OC3=O)C12C (stereo not drawn) | inactive | 
CC1CC2(O)OC(=O)C3=C2C(CCC3)[C@@]12C[C@@H](c1ccoc1)OC2=O (stereo partly drawn) | inactive | 
COc1c2c(c(C)c3c1C(=O)OC3)OC1(C)CC(O)C34OC(OC)(CCC3(C)C1C2)OC4(C)CO (stereo not drawn) | inactive | 
C[C@@H]1O[C@@H](OC2C(O[C@H]3[C@H](O[C@H]4CC[C@@]5(C)C(CC[C@]6(C)C5CC=C5C7CC(C)(C)CC(O)[C@]7(C)CC[C@]56C)C4(C)C)O[C@H](C(=O)O)[C@@H](O)[C@@H]3O)OC(CO)C(O)C2O)[C@H](O)[C@H](O)[C@H]1O (stereo partly drawn) |  | 5% [at 11.6 µM]
CN1CCN(C(=O)c2cc3cc(Cl)ccc3[nH]2)CC1 | inactive | 
O=C1OC(c2ccc(O)cc2)C(O)=C1Cc1ccccc1 (stereo not drawn) | inactive | 
CC(O)C(O)/C=C/C=C/C(=O)O[C@@H]1C=C(C(=O)O)[C@](O)(CO)[C@@]2(C)CCCC(C)(C)[C@H]12 (stereo partly drawn) | inactive | 
CC1=CC2=C(C)C(=O)[C@](C)(O)[C@H](O)C2=CO1 | inactive | 
CCC(=O)OCC(=O)[C@@]1(OC(=O)CC)[C@@H](C)C[C@H]2[C@@H]3CCC4=CC(=O)C=C[C@]4(C)[C@@]3(F)[C@@H](O)C[C@@]21C | inactive | 
C=C1C[C@]23C[C@H]1CC[C@H]2[C@]1(C)CC[C@H](O)[C@@](C)(C(=O)O)[C@H]1[C@@H]3C(=O)O | inactive | 
CC(=O)OCC1OC(OC2COC(OC3COC(OC4C(OC5C(CO)OC(OC6CCC7(C)C(CCC8(C)C7CC=C7C9CC(C)(C)CCC9(C(=O)OC9OC(CO)C(O)C(O)C9OC9OCC(OC%10OCC(O)(CO)C%10O)C(O)C9O)C(O)CC78C)C6(C)C)C(O)C5O)OCC(O)C4O)C(O)C3O)C(O)C2O)C(OC(=O)/C=C/c2ccccc2)C(O)C1OC(C)=O (stereo not drawn) |  | -3.47% [at 6.55 µM]
Cc1ccc(-c2c(-c3nn(C)c4ncnc(N5CC[C@H](N6CCCCC6)C5)c34)cnn2C)cc1 | inactive | 
CC(C)NC(=O)c1ccc(C#Cc2ccncc2)cn1 | inactive | 
CC(=O)OC1C(C)C2C(OC3OC(CO)C(O)C(O)C3O)OC=C(C(=O)O)C2C1OC(=O)c1ccccc1 (stereo not drawn) | inactive | 
O=C(N[C@@H]1CC[C@@H](c2cccc(F)c2F)CN(CC(F)(F)F)C1=O)N1CCC(n2c(=O)[nH]c3ncccc32)CC1 | inactive | 
O=C(Nc1cc(-c2ccccc2)nn1-c1ccccc1)c1ccc([N+](=O)[O-])cc1 | inactive | 
